# Measurements taken from paper PMC11006913.
# Substitutions are numbered along the chain they refer to.
# Assays:
# Experiment in all cases: PBM; 200 nM protein, PBS
# Conditions in all cases: dsDNA, one strand shown
# [1] = target: PRRX1 (Homo sapiens, UniProt P54821 80-166, F113S)
# [2] = target: HOXB6 (Homo sapiens, UniProt P17509 132-218, K202E)
# [3] = target: PRRX1 (Homo sapiens, UniProt P54821 80-166)
# [4] = target: HOXB6 (Homo sapiens, UniProt P17509 132-218)
# [5] = target: HOXA2 (Homo sapiens, UniProt O43364 129-215, R185T)
# [6] = target: HOXA2 (Homo sapiens, UniProt O43364 129-215, R185K)
# [7] = target: HOXA2 (Homo sapiens, UniProt O43364 129-215, Y150S)
# [8] = target: HOXA2 (Homo sapiens, UniProt O43364 129-215)
# [9] = target: ALX3 (Homo sapiens, UniProt O95076 139-225, N203Q)
# [10] = target: ALX3 (Homo sapiens, UniProt O95076 139-225)
# [11] = target: VAX1 (Homo sapiens, UniProt Q5SQQ9 86-172)
# [12] = target: ALX3 (Homo sapiens, UniProt O95076 139-225, L168Q)
# [13] = target: ALX3 (Homo sapiens, UniProt O95076 139-225, L168V)
# [14] = target: VAX1 (Homo sapiens, UniProt Q5SQQ9 86-172, T142I)
# [15] = target: ALX3 (Homo sapiens, UniProt O95076 139-225, N203S)
# [16] = target: VAX1 (Homo sapiens, UniProt Q5SQQ9 86-172, K157R)
# [17] = target: ALX4 (Homo sapiens, UniProt Q9H161 200-286, Q225E)
# [18] = target: ALX1 (Homo sapiens, UniProt Q15699 118-204, L144V)
# [19] = target: T1, PAX4 (Homo sapiens, UniProt O43316 9-242, R200Q)
# T1 sequence: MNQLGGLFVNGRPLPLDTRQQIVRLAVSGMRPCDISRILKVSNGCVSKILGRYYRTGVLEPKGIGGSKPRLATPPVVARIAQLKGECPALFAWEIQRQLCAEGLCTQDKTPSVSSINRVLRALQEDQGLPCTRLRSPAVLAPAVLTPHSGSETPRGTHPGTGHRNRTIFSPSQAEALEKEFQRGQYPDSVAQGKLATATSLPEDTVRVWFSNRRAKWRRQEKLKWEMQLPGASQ
# [20] = target: SHOX (Homo sapiens, UniProt O15266 103-189, R173C)
# [21] = target: ALX1 (Homo sapiens, UniProt Q15699 118-204, L144R)
# [22] = target: HESX1 (Homo sapiens, UniProt Q9UBX0 95-180, R109Q)
# [23] = target: ALX1 (Homo sapiens, UniProt Q15699 118-204)
# [24] = target: T2, NKX2-6 (Homo sapiens, UniProt A6NCS4 118-204, R150C)
# T2 sequence: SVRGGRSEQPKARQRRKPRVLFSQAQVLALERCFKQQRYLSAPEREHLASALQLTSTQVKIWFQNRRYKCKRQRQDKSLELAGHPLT
# [25] = target: HESX1 (Homo sapiens, UniProt Q9UBX0 95-180, F115L)
# [26] = target: T3, NKX2-6 (Homo sapiens, UniProt A6NCS4 118-204)
# T3 sequence: T2 sequence with C33R
# [27] = target: T4, NKX2-6 (Homo sapiens, UniProt A6NCS4 118-204, F151L)
# T4 sequence: T2 sequence with C33R, F34L
# [28] = target: MSX2 (Homo sapiens, UniProt P35548 130-214, R199I)
# [29] = target: T5, PAX4 (Homo sapiens, UniProt O43316 9-242, R227W)
# T5 sequence: T1 sequence with Q192R, R219W
# Sequence of PRRX1 (Homo sapiens, UniProt P54821 80-166) (P54821 80-166): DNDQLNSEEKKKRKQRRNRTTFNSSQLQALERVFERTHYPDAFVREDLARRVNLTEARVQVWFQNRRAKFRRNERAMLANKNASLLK
# Sequence of ALX3 (Homo sapiens, UniProt O95076 139-225, L168V) (O95076 139-225 L168V): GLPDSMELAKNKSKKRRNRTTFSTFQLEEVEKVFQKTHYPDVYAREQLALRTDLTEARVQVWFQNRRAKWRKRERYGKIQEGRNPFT
# Sequence of PRRX1 (Homo sapiens, UniProt P54821 80-166, F113S) (P54821 80-166 F113S): as the sequence (P54821 80-166) above, with F34S counted along it
# Sequence of HOXB6 (Homo sapiens, UniProt P17509 132-218, K202E) (P17509 132-218 K202E): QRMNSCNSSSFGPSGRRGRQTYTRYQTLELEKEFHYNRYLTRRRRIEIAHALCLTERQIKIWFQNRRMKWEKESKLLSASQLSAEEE
# Sequence of SHOX (O15266 103-189 R173C): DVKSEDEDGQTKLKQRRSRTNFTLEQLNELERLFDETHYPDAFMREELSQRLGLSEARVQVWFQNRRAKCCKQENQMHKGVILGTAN
# Sequence of ALX3 (Homo sapiens, UniProt O95076 139-225, L168Q) (O95076 139-225 L168Q): as the sequence (O95076 139-225 L168V) above, with V30Q counted along it
# Sequence of HOXB6 (Homo sapiens, UniProt P17509 132-218) (P17509 132-218): as the sequence (P17509 132-218 K202E) above, with E71K counted along it
# Sequence of ALX1 (Homo sapiens, UniProt Q15699 118-204, L144R) (Q15699 118-204 L144R): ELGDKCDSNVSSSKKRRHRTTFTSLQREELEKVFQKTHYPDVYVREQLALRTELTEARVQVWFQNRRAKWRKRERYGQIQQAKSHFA
# Sequence of ALX1 (Homo sapiens, UniProt Q15699 118-204) (Q15699 118-204): as the sequence (Q15699 118-204 L144R) above, with R27L counted along it
# Sequence of VAX1 (Homo sapiens, UniProt Q5SQQ9 86-172, K157R) (Q5SQQ9 86-172 K157R): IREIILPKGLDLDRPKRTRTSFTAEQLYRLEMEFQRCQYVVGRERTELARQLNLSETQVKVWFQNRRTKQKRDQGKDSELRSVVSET
# Sequence of ALX4 (Q9H161 200-286 Q225E): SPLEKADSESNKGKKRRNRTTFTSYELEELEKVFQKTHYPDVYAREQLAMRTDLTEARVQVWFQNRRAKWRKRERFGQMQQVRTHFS
# Sequence of HOXA2 (Homo sapiens, UniProt O43364 129-215, R185T) (O43364 129-215 R185T): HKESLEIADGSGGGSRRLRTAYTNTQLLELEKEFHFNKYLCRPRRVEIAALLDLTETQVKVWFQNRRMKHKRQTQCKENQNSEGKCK
# Sequence of VAX1 (Homo sapiens, UniProt Q5SQQ9 86-172) (Q5SQQ9 86-172): as the sequence (Q5SQQ9 86-172 K157R) above, with R72K counted along it
# Sequence of HOXA2 (Homo sapiens, UniProt O43364 129-215, R185K) (O43364 129-215 R185K): as the sequence (O43364 129-215 R185T) above, with T57K counted along it
# Sequence of ALX3 (Homo sapiens, UniProt O95076 139-225, N203S) (O95076 139-225 N203S): as the sequence (O95076 139-225 L168V) above, with V30L, N65S counted along it
# Sequence of VAX1 (Homo sapiens, UniProt Q5SQQ9 86-172, T142I) (Q5SQQ9 86-172 T142I): as the sequence (Q5SQQ9 86-172 K157R) above, with T57I, R72K counted along it
# Sequence of HESX1 (Homo sapiens, UniProt Q9UBX0 95-180, R109Q) (Q9UBX0 95-180 R109Q): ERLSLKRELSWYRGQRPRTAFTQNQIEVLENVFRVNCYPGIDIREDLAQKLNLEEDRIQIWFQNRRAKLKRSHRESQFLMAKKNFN
# Sequence of ALX1 (Homo sapiens, UniProt Q15699 118-204, L144V) (Q15699 118-204 L144V): as the sequence (Q15699 118-204 L144R) above, with R27V counted along it
# Sequence of ALX3 (Homo sapiens, UniProt O95076 139-225, N203Q) (O95076 139-225 N203Q): as the sequence (O95076 139-225 L168V) above, with V30L, N65Q counted along it
# Sequence of HOXA2 (Homo sapiens, UniProt O43364 129-215) (O43364 129-215): as the sequence (O43364 129-215 R185T) above, with T57R counted along it
# Sequence of HOXA2 (Homo sapiens, UniProt O43364 129-215, Y150S) (O43364 129-215 Y150S): as the sequence (O43364 129-215 R185T) above, with Y22S, T57R counted along it
# Sequence of ALX3 (Homo sapiens, UniProt O95076 139-225) (O95076 139-225): as the sequence (O95076 139-225 L168V) above, with V30L counted along it
# Sequence of HESX1 (Homo sapiens, UniProt Q9UBX0 95-180, F115L) (Q9UBX0 95-180 F115L): as the sequence (Q9UBX0 95-180 R109Q) above, with Q15R, F21L counted along it
# Sequence of MSX2 (P35548 130-214 R199I): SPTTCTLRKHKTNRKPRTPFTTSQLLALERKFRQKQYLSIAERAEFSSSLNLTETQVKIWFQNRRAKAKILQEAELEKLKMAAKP
sequence,measurement,setting,value
GTCCCCAC,binding signal,[1],"9.29 upbm affinity estimate (log intensity, higher = more binding, comparable within an allelic series)"
same,binding signal,[2],"9.01 upbm affinity estimate (log intensity, higher = more binding, comparable within an allelic series)"
same,binding signal,[3],"9.35 upbm affinity estimate (log intensity, higher = more binding, comparable within an allelic series)"
same,binding signal,[4],"9.13 upbm affinity estimate (log intensity, higher = more binding, comparable within an allelic series)"
ACGCCGGA,binding signal,[1],"9.29 upbm affinity estimate (log intensity, higher = more binding, comparable within an allelic series)"
same,binding signal,[5],"7.08 upbm affinity estimate (log intensity, higher = more binding, comparable within an allelic series)"
same,binding signal,[6],"10.3 upbm affinity estimate (log intensity, higher = more binding, comparable within an allelic series)"
same,binding signal,[7],"10.5 upbm affinity estimate (log intensity, higher = more binding, comparable within an allelic series)"
same,binding signal,[3],"9.34 upbm affinity estimate (log intensity, higher = more binding, comparable within an allelic series)"
same,binding signal,[8],"7.28 upbm affinity estimate (log intensity, higher = more binding, comparable within an allelic series)"
AGCCGGGC,binding signal,[1],"8.99 upbm affinity estimate (log intensity, higher = more binding, comparable within an allelic series)"
same,binding signal,[9],"7.69 upbm affinity estimate (log intensity, higher = more binding, comparable within an allelic series)"
same,binding signal,[10],"7.71 upbm affinity estimate (log intensity, higher = more binding, comparable within an allelic series)"
same,binding signal,[11],"7 upbm affinity estimate (log intensity, higher = more binding, comparable within an allelic series)"
same,binding signal,[12],"7.68 upbm affinity estimate (log intensity, higher = more binding, comparable within an allelic series)"
same,binding signal,[13],"7.64 upbm affinity estimate (log intensity, higher = more binding, comparable within an allelic series)"
same,binding signal,[14],"7.24 upbm affinity estimate (log intensity, higher = more binding, comparable within an allelic series)"
same,binding signal,[15],"7.72 upbm affinity estimate (log intensity, higher = more binding, comparable within an allelic series)"
same,binding signal,[3],"9.33 upbm affinity estimate (log intensity, higher = more binding, comparable within an allelic series)"
same,binding signal,[16],"6.91 upbm affinity estimate (log intensity, higher = more binding, comparable within an allelic series)"
AATTAAAC,binding signal,[1],"11.1 upbm affinity estimate (log intensity, higher = more binding, comparable within an allelic series)"
same,binding signal,[17],"12.8 upbm affinity estimate (log intensity, higher = more binding, comparable within an allelic series)"
same,binding signal,[18],"11.3 upbm affinity estimate (log intensity, higher = more binding, comparable within an allelic series)"
same,binding signal,[19],"11.8 upbm affinity estimate (log intensity, higher = more binding, comparable within an allelic series)"
same,binding signal,[20],"9.29 upbm affinity estimate (log intensity, higher = more binding, comparable within an allelic series)"
same,binding signal,[21],"11 upbm affinity estimate (log intensity, higher = more binding, comparable within an allelic series)"
same,binding signal,[22],"8.69 upbm affinity estimate (log intensity, higher = more binding, comparable within an allelic series)"
same,binding signal,[12],"10.2 upbm affinity estimate (log intensity, higher = more binding, comparable within an allelic series)"
same,binding signal,[13],"9.91 upbm affinity estimate (log intensity, higher = more binding, comparable within an allelic series)"
same,binding signal,[23],"12 upbm affinity estimate (log intensity, higher = more binding, comparable within an allelic series)"
GCCGGACC,binding signal,[1],"9.13 upbm affinity estimate (log intensity, higher = more binding, comparable within an allelic series)"
same,binding signal,[2],"8.9 upbm affinity estimate (log intensity, higher = more binding, comparable within an allelic series)"
same,binding signal,[3],"9.39 upbm affinity estimate (log intensity, higher = more binding, comparable within an allelic series)"
same,binding signal,[4],"8.93 upbm affinity estimate (log intensity, higher = more binding, comparable within an allelic series)"
CACGTGGC,binding signal,[1],"9.17 upbm affinity estimate (log intensity, higher = more binding, comparable within an allelic series)"
same,binding signal,[24],"9.61 upbm affinity estimate (log intensity, higher = more binding, comparable within an allelic series)"
same,binding signal,[3],"9.4 upbm affinity estimate (log intensity, higher = more binding, comparable within an allelic series)"
AAATAATT,binding signal,[1],"11.1 upbm affinity estimate (log intensity, higher = more binding, comparable within an allelic series)"
same,binding signal,[2],"9.97 upbm affinity estimate (log intensity, higher = more binding, comparable within an allelic series)"
same,binding signal,[25],"7.74 upbm affinity estimate (log intensity, higher = more binding, comparable within an allelic series)"
ACTTTAAG,binding signal,[1],"10.1 upbm affinity estimate (log intensity, higher = more binding, comparable within an allelic series)"
same,binding signal,[26],"12.5 upbm affinity estimate (log intensity, higher = more binding, comparable within an allelic series)"
same,binding signal,[27],"10.3 upbm affinity estimate (log intensity, higher = more binding, comparable within an allelic series)"
same,binding signal,[3],"10.8 upbm affinity estimate (log intensity, higher = more binding, comparable within an allelic series)"
AATTATAG,binding signal,[1],"11.2 upbm affinity estimate (log intensity, higher = more binding, comparable within an allelic series)"
same,binding signal,[28],"12.2 upbm affinity estimate (log intensity, higher = more binding, comparable within an allelic series)"
same,binding signal,[20],"9.23 upbm affinity estimate (log intensity, higher = more binding, comparable within an allelic series)"
same,binding signal,[13],"9.73 upbm affinity estimate (log intensity, higher = more binding, comparable within an allelic series)"
same,binding signal,[29],"10.9 upbm affinity estimate (log intensity, higher = more binding, comparable within an allelic series)"
GACTCTAA,binding signal,[1],"10.1 upbm affinity estimate (log intensity, higher = more binding, comparable within an allelic series)"
same,binding signal,[3],"11.1 upbm affinity estimate (log intensity, higher = more binding, comparable within an allelic series)"
